Bioassay records deposited in PubChem by several laboratories.
PrPC TRFRET = inhibitors of human cell surface prion protein PrPC. inhibition, % at 13.8 µM. TR-FRET read-out. 0.43% of 370,000 active; in the data active = inhibition above about 24%; note: 0% = median of the test wells and 100% = reference compound wells
PrP 5UTR inh = suppresses PrP 5' UTR mRNA reporter expression. cell-based PrP 5' UTR mRNA reporter, plate reader. inhibition, % (no concentration beside the values). 0.35% of 340,000 active. AID 488862; in the data active = inhibition above about 52%; note: 0 = median of the neutral control wells
Sa ugtP lethal = growth inhibition of S. aureus ugtP deletion strain; 0.54% of 330,000 active; AID 1259309; growth inhibition, % (concentration not given with the values); S. aureus RN4220 ugtP deletion, OD600 growth, 16 h; in the data active = growth inhibition above about 68%;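 note: plate controls were untreated wells for no effect and antibiotic for full effect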
CCHFV vOTU inh = CCHFV vOTU protease inhibition; Pep-AMC fluorescence; inhibition, % at 11.5 µM; 0.55% of 370,000 active; AID 651958; in the data active = inhibition above about 30%; note: 0% = vehicle wells with enzyme and 100% = no enzyme wells
PfHsp40 yeast = rescue of PfHsp40-mediated yeast toxicity | S. cerevisiae expressing PfHsp40, growth rescue, ATP luminescence | growth rescue, % at 12.5 µM | 0.68% of 340,000 active | AID 504582; in the data active = growth rescue above about 28%, passing the limit was not always enough; inconclusive = no clear call, values can overlap the other calls;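 note: yeast W303a lacking pdr1 and pdr3 grown in galactose medium; growth measured after three days at 30 °C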
RN4220 kill = S. aureus RN4220 growth inhibition | inhibition, % (no concentration beside the values) | OD600, 16 h | AID 1259311 | 0.33% of 330,000 active; in the data active = inhibition above about 85%;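 note: plate controls were untreated cells for no effect and reference antibiotic for full effect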
Starred values were filed as active, the others as inactive. Most compounds without a hit are left out; they make up all but 2.1% or so of the library.

What do the screens show for `COc1cc2nc(N3CCNCC3)nc(N)c2cc1OC`?
PrPC TRFRET: 4; PrP 5UTR inh: -21; Sa ugtP lethal: 10; CCHFV vOTU inh: -56; PfHsp40 yeast: 186*; RN4220 kill: 8

What do the screens show for `CCNC(=S)Nc1ccc(Cl)cc1`?
PrPC TRFRET: 10; PrP 5UTR inh: -14; Sa ugtP lethal: 12; CCHFV vOTU inh: 2; PfHsp40 yeast: 1; RN4220 kill: 2

How did O=[N+]([O-])c1cc(F)c2cccnc2c1O do in these assays?
PrPC TRFRET: -12; PrP 5UTR inh: -7; Sa ugtP lethal: 23; CCHFV vOTU inh: 14; PfHsp40 yeast: 73*; RN4220 kill: 30

What do the screens show for `Oc1ccc(-c2cccc(-c3ccc(O)cc3)n2)cc1`?
PrPC TRFRET: 4; PrP 5UTR inh: -35; Sa ugtP lethal: 99*; CCHFV vOTU inh: 2; PfHsp40 yeast: 0; RN4220 kill: 98*

Results for CC1CC[C@]2(C(=O)O)CC[C@]3(C)C(=CCC4[C@@]5(C)CCC(O)C(C)(C)C5CC[C@]43C)C2C1C (stereo partly specified) ?
Sa ugtP lethal: 100*; RN4220 kill: 100*

How did NC(=O)CNC(=O)C1CC2(CC(c3cccc([N+](=O)[O-])c3)=NO2)CN1C(=O)c1ccccc1 (stereo unspecified) do in these assays?
Sa ugtP lethal: -3; RN4220 kill: 1

How did CC(C)COc1ccc(-c2nn(-c3ccccc3)cc2/C=C2/SC(=S)N(CC(=O)O)C2=O)cc1 do in these assays?
PrPC TRFRET: -3; PrP 5UTR inh: -28; Sa ugtP lethal: 71; CCHFV vOTU inh: -4; PfHsp40 yeast: -1; RN4220 kill: 98*

What do the screens show for `CC(=O)NC(=S)NNC(=O)C(c1ccccc1)c1ccccc1`?
PrPC TRFRET: 6; PrP 5UTR inh: -10; Sa ugtP lethal: 6; CCHFV vOTU inh: 6; PfHsp40 yeast: 62*; RN4220 kill: 16

How did CCOc1cc(/C=C2\CN(CC)C/C(=C\c3ccc(O)c(OCC)c3)C2=O)ccc1O do in these assays?
PrPC TRFRET: -14; PrP 5UTR inh: -13; Sa ugtP lethal: -12; CCHFV vOTU inh: 7; PfHsp40 yeast: 2; RN4220 kill: -2

How did O=C1c2cc(Cl)ccc2-c2c(O)cc(Cl)cc21 do in these assays?
PrPC TRFRET: -4; PrP 5UTR inh: -35; Sa ugtP lethal: 100*; CCHFV vOTU inh: 4; PfHsp40 yeast: -1; RN4220 kill: 100*

How did COc1ccc(NC(=S)Nc2ccc3nc(C)c(C)nc3c2)cc1 do in these assays?
PrPC TRFRET: -2; PrP 5UTR inh: -12; Sa ugtP lethal: 2; CCHFV vOTU inh: -3; PfHsp40 yeast: 0; RN4220 kill: 2

What do the screens show for `COc1ccc(C2C3C=CCC[C@@]3(C)C(=O)N2Cc2ccccc2)cc1Cl` (stereo partly specified)?
Sa ugtP lethal: -6; RN4220 kill: -9

How did COc1cc(OC)cc(C(=O)/C=C2\Sc3ccccc3N2C)c1 do in these assays?
PrPC TRFRET: 4; PrP 5UTR inh: -9; Sa ugtP lethal: -7; CCHFV vOTU inh: -4; PfHsp40 yeast: -1; RN4220 kill: 3

What do the screens show for `CCOC(=O)c1c(NS(=O)(=O)c2ccc(Br)cc2)sc2c1CCC2`?
PrPC TRFRET: 11; PrP 5UTR inh: -2; Sa ugtP lethal: 98*; CCHFV vOTU inh: 22; PfHsp40 yeast: 1; RN4220 kill: 112*

What do the screens show for `Oc1c(Br)cc(Br)cc1CNc1ccc(F)cc1`?
PrPC TRFRET: -5; PrP 5UTR inh: -17; Sa ugtP lethal: -14; CCHFV vOTU inh: 8; PfHsp40 yeast: 187*; RN4220 kill: 21

How did Cc1ccc(NC2=Nc3ccccc3N3C2=Nc2c(c(C)nn2-c2ccccc2)C3c2ccc(O)c(O)c2)cc1 (stereo unspecified) do in these assays?
PrPC TRFRET: 3; PrP 5UTR inh: 1; Sa ugtP lethal: 98*; CCHFV vOTU inh: 18; PfHsp40 yeast: 1; RN4220 kill: 69

What do the screens show for `CCOc1ccc(Br)cc1C(=O)NN=Cc1ccccn1`?
Sa ugtP lethal: 3; RN4220 kill: 3

What do the screens show for `COc1ccc(C2CC(=O)C=C(c3cccc4c3sc3ccccc34)C2)cc1OC` (stereo unspecified)?
Sa ugtP lethal: 13; RN4220 kill: 1

How did Cc1cnc(C(=O)Nc2c(-c3ccccc3)[nH][nH]c2=O)cn1 do in these assays?
PrPC TRFRET: 2; CCHFV vOTU inh: 21

What do the screens show for `CCC[C@@H](CN1CCC[C@H]1CN1C(N)=NC[C@H]1CC(C)C)N1C[C@@H](Cc2ccccc2)N(CCCC2CCCC2)C1=N`?
PrPC TRFRET: -2; PrP 5UTR inh: -7; Sa ugtP lethal: 101*; CCHFV vOTU inh: 11; PfHsp40 yeast: 1; RN4220 kill: 100*

Results for CCn1c(=O)c(C(=O)NNC(=O)c2cccc(Cl)c2)c(O)c2ccccc21 ?
PrPC TRFRET: -1; PrP 5UTR inh: 6; Sa ugtP lethal: 100*; CCHFV vOTU inh: -12; PfHsp40 yeast: 2; RN4220 kill: 100*

How did COc1ccccc1C(=O)Nc1nnc(-c2ccc(Cl)cc2)o1 do in these assays?
PrPC TRFRET: 0; PrP 5UTR inh: -19; Sa ugtP lethal: 9; CCHFV vOTU inh: -1; PfHsp40 yeast: -1; RN4220 kill: 7

What do the screens show for `CN1CCN(CCCC(=O)c2ccc(C3CCCC3)cc2)CC1`?
PrPC TRFRET: 6; PrP 5UTR inh: -34; Sa ugtP lethal: 85*; CCHFV vOTU inh: -11; PfHsp40 yeast: 0; RN4220 kill: -3

Results for CCCCN(C(=O)CCC(=O)Nc1cc(C)on1)C(C(=O)NC1CCCC1)c1ccccc1OCC (stereo unspecified) ?
PrPC TRFRET: 5; PrP 5UTR inh: 2; Sa ugtP lethal: 2; CCHFV vOTU inh: 2; PfHsp40 yeast: 1; RN4220 kill: -3

What do the screens show for `N#CC(=NNc1cccc(C(F)(F)F)c1)C(=O)c1ccsc1`?
Sa ugtP lethal: 97*; RN4220 kill: 100*

Results for Brc1ccc(C=NNc2ccc3ccccc3n2)cc1 ?
Sa ugtP lethal: 4; RN4220 kill: 0

What do the screens show for `CCOC(=O)C1C2COc3ccc(C)cc3C2N2C(=O)c3cc(OC)c(OC)cc3NC(=O)[C@@]12C` (stereo partly specified)?
Sa ugtP lethal: 1; RN4220 kill: 4

Results for O=C(NCCCn1ccnc1)Nc1ccc(Cl)cc1 ?
PrPC TRFRET: -2; PrP 5UTR inh: -20; Sa ugtP lethal: 8; CCHFV vOTU inh: -18; PfHsp40 yeast: -1; RN4220 kill: 7

What do the screens show for `CC(=O)Nc1ccc(Br)c2ccccc12`?
PrPC TRFRET: 21; PrP 5UTR inh: -4; Sa ugtP lethal: 10; CCHFV vOTU inh: -2; PfHsp40 yeast: -1; RN4220 kill: 2

How did O=C(Nc1ccc(Cl)cc1C(=O)O)c1ccc2c(c1)C(=O)N(Cc1ccco1)C2=O do in these assays?
PrPC TRFRET: -1; PrP 5UTR inh: -14; Sa ugtP lethal: 100*; CCHFV vOTU inh: 4; PfHsp40 yeast: 5; RN4220 kill: 66

Results for Cc1ccc(S(=O)(=O)n2ccc3c(OCCOCCNCc4ccc(F)cc4)cccc32)cc1 ?
PrPC TRFRET: -5; PrP 5UTR inh: -4; Sa ugtP lethal: 3; CCHFV vOTU inh: 9; PfHsp40 yeast: 0; RN4220 kill: 3

What do the screens show for `O=C(Nc1ccc(Cl)c(Cl)c1)C1=Cc2ccccc2OC1`?
PrPC TRFRET: -8; PrP 5UTR inh: -76; Sa ugtP lethal: 98*; CCHFV vOTU inh: 2; PfHsp40 yeast: 1; RN4220 kill: 86*

Results for CCOC(=O)COc1ccccc1C=NO ?
Sa ugtP lethal: 2; RN4220 kill: 4
